Test results taken from PubChem BioAssay AID1466 (National Center for Advancing Translational Sciences (NCATS), 2008).
The whole screen tested about 200,000 compounds, of which about 10 (0.005%) were called active. Inconclusive results (about 8%) are left out. The call rests on the fitted dose curve; in most records, active means well fitted inhibition curve with a large enough effect; inconclusive means small, poorly fitted or top-dose-only effect, or effect the other way, or another doubt; inactive means no such curve, though single readings can be large or run the other way. Not all results are given here.

Target: Lysosomal alpha-glucosidase (Homo sapiens) (UniProt P10253)
Test: qHTS Assay for Inhibitors of Human alpha-Glucosidase as a Potential Chaperone Treatment of Pompe Disease;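 further: plate controls were uninhibited enzyme wells for no effect and no-enzyme background for full effect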
Conditions: purified human GAA, 4-MU-alpha-glucoside fluorescence; series mostly up to 76.9 µM; activity change, negative = inhibition: at the top concentration
Text: NIH Chemical Genomics Center [NCGC] NIH Molecular Libraries Probe Production centers Network [MLPCN] MLPCN Grant: 1R03MH084841-01 Assay Submitter (PI): Wei Zheng NCGC Assay Overview: Alpha-glucosidase is responsible for hydrolysis of terminal, non-reducing 1,4-linked alpha-D-glucose residues with release of alpha-D-glucose. It is a lysosomal hydrolase that is required for the degradation of a small percentage (1-3%) of cellular glycogen in human. Deficiency of this enzyme results in glycogen-storage disease type II (GSDII), also referred to as Pompe disease, an autosomal recessive disorder. Structurally normal glycogen is accumulated in lysosomes and cytoplasm in affected patients, primarily in muscle tissues. Excessive glycogen storage within lysosomes may interrupt normal functioning of other organelles and leads to cellular injury. In turn, this leads to enlargement and dysfunction of the entire organ involved (eg, cardiomyopathy and muscle weakness). It has reported that the improper folding and trafficking of alpha-glucosidase resulting from the genetic mutations may account for a significant number of Pompe patients. […] We optimized this alpha-glucosidase assay in 1536-well plate format for identifying the novel small molecule inhibitors with the structures other than the sugar analogs in order to develop the new pharmacological chaperones.
NCGC Assay Protocol Summary: This is a fluorogenic enzyme assay with 4-methylumbelliferyl-alpha-D-[…] as the substrate and human alpha-glucosidase as the enzyme preparation. Upon the hydrolysis of this fluorogenic substrate, the resulting product, 1. 4-methyllumbelliferone, can be excited at 365 nm and emits at 440 nm which can be detected by a standard fluorescence plate reader. Data were normalized to the controls for basal activity (without enzyme) and 100% activity (with enzyme). In the AC50 values were determined from concentration-response data modeled with the standard Hill equation. Assay buffer: 50 mM citric acid (titrated with potassium phosphate to pH 5.0), 0.005% Tween-20, pH 5.0. (pH 5.0 is an optimal condition for this enzyme assay) 1536-well assay protocol for the human alpha-glucosidase: (1) Add 2 ul/well of enzyme (4 nM final) (2) Add 23 nL compounds in DMSO solution. The final titration was 0.7 nM to 77 uM. (3) Add 1 ul of substrate (400 uM final) (4) Incubate at room temperature for 20 min. (5) Add 2 ul stop solution (1M NaOH and 1M Glycine mixture, pH 10) (6) Detect the assay plate in a ViewLux plate reader (PerkinElmer) with Ex=365 nm and Em=440nm. Keywords: Alpha-glucosidase, Pompe Disease, pharmacological chaperone, chaperone therapy, high throughput screening, alpha-glucosidase inhibitor, MLSMR, MLSCN, NIH Roadmap, qHTS and NCGC

Activity change, negative = inhibition, inactive:
CN1CCc2nc(SC(C(=O)O)c3ccccc3)c(C#N)c(-c3cccs3)c2C1 (stereo not given) -7.98%
COc1ccccc1NC(=S)N1CCN(C(c2ccccc2)c2ccccc2)CC1 -6.81%
S=C(NNC(=S)NC1CC2CCC1C2)NC1CC2C=CC1C2 (stereo not given) -2.79%
COc1ccccc1NC(=S)N1CCC(NC(=O)C23CC4CC(CC(C4)C2)C3)CC1 7.9%
COc1ccc2[nH]c(C(=O)Nc3ccccc3Cl)cc2c1 -17.6%
COc1ccc(Br)c2c1C(=O)CC2 1.34%
c1ccc(-n2nnnc2-c2cccnc2)cc1 2.38%
CCCSc1ncccc1C(=O)O 3.35%
Cn1c(SCC(=O)c2ccc(F)cc2)nnc1-c1ccccn1 4.07%
COc1ccc(Cl)cc1NC(=O)C(C)N1CCc2ccccc21 (stereo not given) 4.93%
CSc1ccc(CNCCN2CCOCC2)cc1 7.49%
Cc1ccccc1NC(=O)Nc1ccccc1N1CCCCC1 -14%
Clc1ccc(CSc2nnc3c(n2)[nH]c2ccccc23)cc1 7.73%
O=C(COc1ccc(S(=O)(=O)N2CCCCC2)cc1)NCc1ccccn1 -7.73%
O=C(NNS(=O)(=O)c1ccccc1C(F)(F)F)c1cc2ncc(C(F)(F)F)cc2s1 -2.23%
CCOC(=O)C1CCN(C(=O)C2(NC(=O)Nc3cccc(F)c3)CCCCC2)CC1 5.94%
Cc1ccccc1-c1nc(C#N)c(NCc2ccco2)o1 -5.5%
Cc1cccc(C(=O)N2CCC(c3nc4ccccc4s3)CC2)c1 -3.53%
COc1ccc(CN2CCN(Cc3cn(C)nc3-c3ccccc3)CC2CCO)c(C)c1C (stereo not given) 4.33%
Cc1noc(C)c1/C=N/Nc1ccc2ccccc2n1 8.17%
COc1cc(CNCCN(C)C)ccc1OCc1c(F)cccc1Cl 7.64%
Cc1ccc(C(=O)NC(=S)Nc2ccc(N3CCOCC3)cc2)cc1 -7.85%
O=C(CN1CCN(C/C=C/c2ccccc2)CC1)Nc1ccc(F)cc1F 2.05%
COC(=O)c1cn(C(=O)c2ccc(Cl)cc2)c2ccccc12 1.26%
O=C1/C(=C/c2cccs2)CCC1C1CCCC1 (stereo not given) -10.7%
O=C(CCl)N(Cc1cccc([N+](=O)[O-])c1)c1cccc(Cl)c1 0.594%
Cc1cc(OC(=O)c2ccccc2)c([N+](=O)[O-])c(=O)[nH]1 -5.1%
CC(O)CNCCOc1cccc(Oc2ccccc2)c1 (stereo not given) 13.8%
O=C(CSc1ncn[nH]1)Nc1nc(-c2cccc([N+](=O)[O-])c2)cs1 -24.7%
Nc1ccc(C(=O)OCC(=O)NC2CCS(=O)(=O)C2)cc1[N+](=O)[O-] (stereo not given) -4.02%
COc1cccc(OCCCN2CCCCCC2)c1 2.44%
Cc1ccc(Cl)cc1NC(=O)COC(=O)CC(C)(C)C -12.7%
CCC1(C)Cc2c(sc3nc(SC)[nH]c(=O)c23)CO1 (stereo not given) 0.866% [at 15.4 µM]
CC1CCN(S(=O)(=O)c2ccc3ncn(CC(=O)N(C)C4CCCCC4)c(=O)c3c2)CC1 1.35%
Cc1nn(-c2ccccc2)c(=O)c2noc(C)c12 -3.66% [at 15.4 µM]
Cc1ccc(NNC(=O)c2c(F)cccc2Cl)cc1Cl 1.45% [at 15.4 µM]
Cc1c(C(=O)N(Cc2ccccc2)Cc2cccnc2)cnn1-c1ccc(F)cc1 -2.19%
CCOC(=O)C(=CNNc1ccsc1C(=O)OC)C(=O)OCC 3.25%
Cc1ccc(-c2csc(-c3cc(C)on3)n2)cc1 2.67%
CC(=O)Nc1ccc(S(=O)(=O)Nc2nccc(/C=C/c3ccccc3F)n2)cc1 4.07%
CCN1CCN(C(C(=O)NC2CCCC2)c2cc3c(cc2[N+](=O)[O-])OCO3)CC1 (stereo not given) 7%
Cc1ccc(C2CCN(C(=S)Nc3cccc(Cl)c3)C2)cc1 (stereo not given) -0.289%
COc1cccc(-c2ccc(SCC(=O)N3CCN(c4ccccc4)CC3)nn2)c1 -0.133%
COc1ccccc1-c1c(C#N)c(N)nc2c1CCC2 6.93% [at 15.4 µM]
Cc1noc(C)c1-c1nc(CSc2ccc(Cl)cc2)no1 -4.19%
C/C(=N/NC(=O)c1ccn(C)n1)c1ccncc1 -7.14%
O=C(COC(=O)c1ccccn1)Nc1cccc2ccccc12 -3.22%
CC(C)CCN1CCN(Cc2ccc(C(F)(F)F)cc2)CC1CCO (stereo not given) -11.2%
O=C(NC(Cc1c[nH]c2ccccc12)C(=O)O)/C(=C/c1ccco1)NC(=O)c1ccccc1 (stereo not given) 2.81%
COc1ccccc1-n1c(=S)[nH]c2c(sc(=S)n2-c2ccc(C)cc2C)c1=O -8.28%
COc1ccc(C)cc1NC(=O)NCc1ccccn1 10.1%
Cn1c(CC2Sc3ccccc3NC2=O)nnc1SCC(=O)c1ccc(Cl)cc1 (stereo not given) -4.88%
N#Cc1ccc(Oc2ccc(C(F)(F)F)cc2NC(=O)c2ccc(F)cc2)cc1 -0.785%
O=C(CSc1ccc([N+](=O)[O-])cn1)Nc1ccc(N2CCOCC2)c(Cl)c1 -3.22%
C/C(=N/O)c1ccc(N2C(=O)C3C4C=CC(C3C2=O)C2C3C(=O)N(c5ccc(/C(C)=N/O)cc5)C(=O)C3C42)cc1 (stereo not given) 10.2%
CC(=O)c1ccc(N=C2SCCCN2C(=O)C2CCCCC2)cc1 -10.5%
O=C(NNC(=S)NC(=O)c1cn(-c2ccccc2)nc1-c1ccccc1)c1ccncc1 -1.89%
COc1ccc(C)cc1NC(=S)Nc1ccccc1SC 4.13%
Cc1ccc(S(=O)(=O)NC(=O)N2CCCN(Cc3ccc(F)cc3)CC2)cc1 1.35%
Cc1ccc(/C=N/NC(=O)CN2CCN(Cc3ccccc3)CC2)s1 -2.78% [at 15.4 µM]
CCS(=O)(=O)c1ccc(O)c(NC(=O)COc2ccc(Cl)cc2)c1 -0.357%
CCc1nc2ccccc2c(C(=O)NCc2ccc(OC)cc2)c1C -0.62%
CCc1ccc(CN(C)C(=O)CCc2nnc(-c3ccc(-c4ccccc4)cc3)o2)nc1 -8.54%
CN(C)c1ccc(C=NCCc2ccc(S(N)(=O)=O)cc2)cc1 4.96%
COc1ccc(CN2CCC(c3nc4ccc(Cl)cc4[nH]3)CC2)cc1 5.4%
Cc1ccccc1CSc1nnc(-c2ccccc2)c(=O)[nH]1 0.989%
CCC(=O)OCCNc1nc(-c2ccccc2)nc2ccccc12 -7.1%
NNC(=O)c1cnn(-c2ccccc2)c1C(F)(F)F 3.92%
Cc1ccc(CN(Cc2cccnc2)C(=S)Nc2cccc(Cl)c2C)cc1 6.23%
CCOc1cc2c(Cl)ncnc2c(OCC)c1OCC -5.72%
